Screens: PubChem BioAssay, National Center for Advancing Translational Sciences (NCATS)
MCF10A rereplic – A quantitative high throughput screen for small molecules that induce DNA re-replication in MCF 10a normal breast cells | MCF 10A DNA re-replication, Hoechst nuclear intensity, 48 h | Potency, µM (highest dose often 46.1 µM), most hits filed as activators | 2.9% of 350,000 active; note: nearly all actives have a fitted effect of over 50% in size
ELG1 repair inh – qHTS screen for small molecules that inhibit ELG1-dependent DNA repair in human embryonic kidney (HEK293T) cells expressing luciferase-tagged ELG1; HEK293T ELG1-luciferase reporter, luminescence, 16 h; DNA damage induced by 5-fluorouridine; Potency, µM (top dose mostly 46.1 µM), hits mostly inhibitors; 2.3% of 330,000 active; AID 504467, 2011; note: nearly all actives have a fitted effect of over 55% in size
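Cells (2,000 per well) received 5-fluorouridine plus test compound or DMSO and were incubated 16 hr at 37 °C, 5% CO2. Luciferase activity was read by luminescence 30 min after ONE-Glo addition; signal suppression marked inhibition of damage-induced ELG1 function.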
KB-V1 cytotox – qHTS assay for MDR1-selective chemotherapeutics: Primary screen using the drug-selected MDR subline cells KB-V1. 3.4% of 400,000 active. AID 1347076, 2019. KB-V1 MDR cells viability, CellTiter-Glo, 72 h. Potency, µM (titrated, usually from 46.1 µM), hits mostly cytotoxic; note: nearly all actives have a fitted effect of over 60% in size
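Potencies derive from concentration-effect curves fitted to normalized luminescence (CellTiter-Glo) of KB-V1 cells treated for 72 h at 37 degrees C in phenol-red-free DMEM containing 10% FBS.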
SW480 rereplic – A quantitative high throughput screen for small molecules that induce DNA re-replication in SW480 colon adenocarcinoma cells | SW480 DNA re-replication, Hoechst DNA content imaging, 48 h | Potency, µM (highest dose often 46.1 µM), hits mostly activators | 1.8% of 340,000 active; note: nearly all actives have a fitted effect of over 55% in size
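Image-based DNA-content assay: after two days of treatment, nuclei were labelled with the DNA dye Hoechst and imaged, and hits were compounds raising the count of nuclei showing high fluorescence intensity.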
KB-3-1 tox – qHTS assay for MDR1-selective chemotherapeutics: Primary screen using the parental adenocarcinoma cell KB-3-1. KB-3-1 viability, CellTiter-Glo ATP luminescence, 72 h. 1.4% of 400,000 active. AID 1347075, 2019. Potency, µM (top dose mostly 46.1 µM), actives largely listed as cytotoxic; note: nearly all actives have a fitted effect of over 60% in size
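72 h, 37 °C compound treatment of KB-3-1 parental cells; CellTiter-Glo added, 10 min, luminescence read. Data corrected against DMSO-only plates and normalized before curve fitting.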
Each line names hits and unclear results; the compound was inactive in the other large screens. Hits are enriched below; roughly 8.2% of the tested compounds scored in any of these assays. Calls come from the whole dose curve; as a rule, active = well fitted curve in the direction sought with a large enough effect; inconclusive = small, poorly fitted or top-dose-only effect, or another doubt; inactive = no such curve, though single readings can be large; an effect the other way counts as inactive or inconclusive.

NC(c1ccccc1)c1csc(NC(=O)NCC2CCCCC2)n1 (centres undefined)	none (no result: MCF10A rereplic, ELG1 repair inh, SW480 rereplic)
CCOc1ccc(CC(=O)N/N=C(\C)c2cccnc2)cc1OCC	MCF10A rereplic 20.6µM
CCOC(=O)C1CCCN(C(=O)c2ccc(-c3ccccc3)cc2)CC1 (centres undefined)	none (no result: MCF10A rereplic, ELG1 repair inh, SW480 rereplic)
Oc1c(C(c2ccc(Cl)cc2)N2CCOCC2)sc2nc(-c3ccco3)nn12 (centres undefined)	none (no result: MCF10A rereplic, ELG1 repair inh, SW480 rereplic)
COc1ccc(/C=C/C(=O)NC(=S)Nc2ccccc2C(=O)NC2CCCCC2)cc1	MCF10A rereplic 18µM, ELG1 repair inh inconclusive, KB-V1 cytotox inconclusive, SW480 rereplic 4.1µM
CCSc1nnc2c(n1)OC(c1sccc1C)N(C(C)=O)c1ccccc1-2 (centres undefined)	KB-V1 cytotox inconclusive (no result: MCF10A rereplic, ELG1 repair inh, SW480 rereplic)
Cc1ccc(-n2[nH]c(C)c(/C=N/Nc3ccc([N+](=O)[O-])cc3[N+](=O)[O-])c2=O)cc1C	MCF10A rereplic 15µM, ELG1 repair inh 10µM, KB-V1 cytotox 13µM, KB-3-1 tox inconclusive
O=C(Oc1c(Cl)cc(Cl)c2cccnc12)c1cccs1	MCF10A rereplic 6.51µM, ELG1 repair inh inconclusive, KB-V1 cytotox inconclusive, SW480 rereplic inconclusive, KB-3-1 tox inconclusive
CN(C(=O)c1cccc(NC(=O)Cc2ccc(NC(=O)C3CCCN(C(=O)C4CCCCC4)C3)cc2)c1)C1CCCC1 (centres undefined)	SW480 rereplic inconclusive (no result: ELG1 repair inh)
CN(C)C(=S)NC(=S)Nc1ccc2ccccc2c1	MCF10A rereplic inconclusive, KB-V1 cytotox 18.4µM, KB-3-1 tox inconclusive (no result: ELG1 repair inh)
CCCOc1cccc(C(=O)Nc2ccc(CN3CCOCC3)cc2)c1	MCF10A rereplic 21µM
COc1cccc(NC(=O)CN(C)C(=O)CSc2ccc3c(c2)OCCO3)c1	KB-V1 cytotox 21µM
CCN(CC)CCn1c(C)nc2c(sc3nc4c(cc32)COC(C)(C)C4)c1=O	ELG1 repair inh inconclusive
CN(Cc1ccccc1)C(=O)CC(c1ccccc1)c1cc(Cl)ccc1O (centres undefined)	MCF10A rereplic inconclusive, KB-V1 cytotox 13µM, SW480 rereplic inconclusive, KB-3-1 tox inconclusive
O=C1NC(c2ccc3c(c2)OCO3)Nc2ccccc21 (centres undefined)	MCF10A rereplic inconclusive, KB-V1 cytotox inconclusive, SW480 rereplic inconclusive, KB-3-1 tox inconclusive
CC(C)N(c1ccccc1)c1ccc(NC(=O)C2CCCO2)cc1 (centres undefined)	KB-V1 cytotox 21µM
COC(=O)c1cccc(NS(=O)(=O)c2ccc(OC)c(OC)c2)c1C	ELG1 repair inh inconclusive, KB-V1 cytotox inconclusive
O=C(CSc1nnnn1-c1ccccc1)CSc1nnnn1-c1ccccc1	ELG1 repair inh inconclusive
CCN(CC)CCOc1ccc(Cc2ccccc2)cc1	MCF10A rereplic 24µM (no result: ELG1 repair inh, KB-V1 cytotox, KB-3-1 tox)
CC(=O)Nc1ccc(S(=O)(=O)CC(=O)CS(=O)(=O)c2ccc(NC(C)=O)cc2)cc1	none (no result: MCF10A rereplic, ELG1 repair inh, SW480 rereplic)
Cc1ccccc1NC(=O)Nc1nc(C(N)Cc2ccccc2)cs1 (centres undefined)	none (no result: MCF10A rereplic, ELG1 repair inh, SW480 rereplic)
COc1cccc(CSc2nc3ccccc3cc2C=O)c1	MCF10A rereplic 13µM, ELG1 repair inh inconclusive, KB-V1 cytotox inconclusive, SW480 rereplic 1.3µM, KB-3-1 tox inconclusive
CCOC(=O)Cc1c(C)nc2c(-c3ccccc3)cnn2c1C	MCF10A rereplic 1.3µM, ELG1 repair inh inconclusive, SW480 rereplic inconclusive
Cc1cccc(S(=O)Cc2ccc(C(=O)N3CCOCC3)o2)c1 (centres undefined)	none
Cc1c(Cl)cccc1NS(=O)(=O)c1cc2c(cc1F)NC(=O)CC2	none (no result: MCF10A rereplic, ELG1 repair inh, SW480 rereplic)
COc1ccc(-c2nc3c(c(=O)n(C)c(=O)n3C)n2CC2CC(c3ccccc3)=NO2)cc1OC (centres undefined)	KB-V1 cytotox 5.8µM (no result: ELG1 repair inh)
COc1cccc(CNC(=O)c2ccccc2NC(=O)C2=C(C)OCCS2)c1OC	ELG1 repair inh 11.6µM
Cc1ccc(C(=O)NCCSCc2ccc(Cl)cc2Cl)cc1[N+](=O)[O-]	MCF10A rereplic inconclusive, ELG1 repair inh inconclusive
CC(=O)Nc1cccc(OCCCOc2cccc([N+](=O)[O-])c2)c1	KB-V1 cytotox 9.2µM, SW480 rereplic inconclusive (no result: ELG1 repair inh)
